In article PMC7862700, “An all-to-all approach to the identification of sequence-specific readers for epigenetic DNA modifications on cytosine”:

How the values were obtained:
Test in all cases: DAPPL (digital affinity profiling via proximity ligation, sequencing); 10 mM Tris-HCl pH 7.5, 50 mM NaCl, 1 mM DTT, 4% glycerol, room temperature, 30 min; GST-TFs on glutathione beads, 16-mer random dsDNA library, 0.1% formaldehyde crosslink after washing; high values mean tight binding
[1] = target: T1, FLI1 (Homo sapiens, UniProt Q01543 1-452); settings: protein: recombinant; tags: N-terminal GST; dsDNA, one strand shown
T1 sequence: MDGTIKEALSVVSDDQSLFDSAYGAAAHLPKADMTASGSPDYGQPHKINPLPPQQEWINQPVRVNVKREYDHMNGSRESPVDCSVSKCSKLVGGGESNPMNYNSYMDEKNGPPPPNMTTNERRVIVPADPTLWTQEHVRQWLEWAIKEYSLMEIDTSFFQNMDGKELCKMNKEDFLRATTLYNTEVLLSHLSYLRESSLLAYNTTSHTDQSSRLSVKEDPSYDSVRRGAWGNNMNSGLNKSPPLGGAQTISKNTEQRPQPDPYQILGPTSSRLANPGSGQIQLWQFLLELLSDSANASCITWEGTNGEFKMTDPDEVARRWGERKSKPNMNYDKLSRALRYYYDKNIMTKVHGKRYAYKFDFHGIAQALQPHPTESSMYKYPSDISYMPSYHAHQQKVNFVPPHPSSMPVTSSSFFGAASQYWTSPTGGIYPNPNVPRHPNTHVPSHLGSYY
How it was run: (§1)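 Each value of binding signal is a hexamer's read frequency for a factor divided by the same hexamer's frequency in the tag-only sample. Barcoded, bead-captured GST fusions of human transcription factors made in yeast were pooled with that sample and incubated with 200 nmole of a random double-stranded 16-mer DNA library in Tris/NaCl/DTT/glycerol buffer at room temperature for 30 min. Washing, 0.1% formaldehyde crosslinking, proximity ligation, PCR and Illumina NextSeq500 sequencing followed.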

[2] = target: T2, ELK1 (Homo sapiens, UniProt P19419 1-428); settings: protein: recombinant; tags: N-terminal GST; dsDNA, one strand shown
T2 sequence: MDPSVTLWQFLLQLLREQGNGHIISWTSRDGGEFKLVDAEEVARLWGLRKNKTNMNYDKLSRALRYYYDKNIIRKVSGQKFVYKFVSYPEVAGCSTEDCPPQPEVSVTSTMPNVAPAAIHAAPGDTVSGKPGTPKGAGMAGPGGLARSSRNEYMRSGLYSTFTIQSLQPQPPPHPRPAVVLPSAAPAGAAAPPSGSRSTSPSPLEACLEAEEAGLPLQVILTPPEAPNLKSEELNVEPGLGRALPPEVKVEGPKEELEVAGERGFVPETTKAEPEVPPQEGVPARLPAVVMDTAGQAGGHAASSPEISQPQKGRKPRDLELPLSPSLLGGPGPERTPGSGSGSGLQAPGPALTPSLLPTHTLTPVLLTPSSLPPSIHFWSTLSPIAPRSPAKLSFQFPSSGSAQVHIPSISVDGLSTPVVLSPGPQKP
How it was run: as §1

[3] = target: T3, GABPA (Homo sapiens, UniProt Q06546 1-454); settings: protein: recombinant; tags: N-terminal GST; dsDNA, one strand shown
T3 sequence: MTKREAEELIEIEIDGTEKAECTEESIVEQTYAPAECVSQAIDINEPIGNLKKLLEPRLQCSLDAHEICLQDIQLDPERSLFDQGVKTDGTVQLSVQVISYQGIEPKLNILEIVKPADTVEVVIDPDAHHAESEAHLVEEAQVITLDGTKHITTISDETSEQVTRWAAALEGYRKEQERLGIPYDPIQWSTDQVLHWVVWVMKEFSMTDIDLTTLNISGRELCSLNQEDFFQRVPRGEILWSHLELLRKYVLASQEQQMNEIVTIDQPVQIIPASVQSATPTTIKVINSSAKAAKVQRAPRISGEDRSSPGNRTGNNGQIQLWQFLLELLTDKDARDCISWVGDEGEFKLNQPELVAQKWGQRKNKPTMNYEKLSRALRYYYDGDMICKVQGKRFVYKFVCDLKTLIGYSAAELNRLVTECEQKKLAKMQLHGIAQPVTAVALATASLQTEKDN
How it was run: as §1

[4] = target: T4, ERG (Homo sapiens, UniProt P11308 1-479); settings: protein: recombinant; tags: N-terminal GST; dsDNA, one strand shown
T4 sequence: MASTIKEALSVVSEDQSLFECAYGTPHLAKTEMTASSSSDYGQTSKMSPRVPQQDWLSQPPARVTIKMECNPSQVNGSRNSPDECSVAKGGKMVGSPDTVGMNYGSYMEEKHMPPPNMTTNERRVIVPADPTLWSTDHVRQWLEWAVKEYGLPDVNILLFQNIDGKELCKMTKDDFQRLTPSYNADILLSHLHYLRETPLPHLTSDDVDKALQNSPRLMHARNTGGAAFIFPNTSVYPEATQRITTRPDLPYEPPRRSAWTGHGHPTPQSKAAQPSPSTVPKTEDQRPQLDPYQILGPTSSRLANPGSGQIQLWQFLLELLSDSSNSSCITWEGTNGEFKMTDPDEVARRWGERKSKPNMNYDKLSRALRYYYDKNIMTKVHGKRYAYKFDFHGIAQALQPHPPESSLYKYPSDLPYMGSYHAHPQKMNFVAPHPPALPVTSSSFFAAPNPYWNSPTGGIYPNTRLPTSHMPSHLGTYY
How it was run: as §1

[5] = target: ELF1 (Homo sapiens, UniProt P32519 1-619); settings: protein: recombinant; tags: N-terminal GST; dsDNA, one strand shown
ELF1, sequence (P32519 whole entry): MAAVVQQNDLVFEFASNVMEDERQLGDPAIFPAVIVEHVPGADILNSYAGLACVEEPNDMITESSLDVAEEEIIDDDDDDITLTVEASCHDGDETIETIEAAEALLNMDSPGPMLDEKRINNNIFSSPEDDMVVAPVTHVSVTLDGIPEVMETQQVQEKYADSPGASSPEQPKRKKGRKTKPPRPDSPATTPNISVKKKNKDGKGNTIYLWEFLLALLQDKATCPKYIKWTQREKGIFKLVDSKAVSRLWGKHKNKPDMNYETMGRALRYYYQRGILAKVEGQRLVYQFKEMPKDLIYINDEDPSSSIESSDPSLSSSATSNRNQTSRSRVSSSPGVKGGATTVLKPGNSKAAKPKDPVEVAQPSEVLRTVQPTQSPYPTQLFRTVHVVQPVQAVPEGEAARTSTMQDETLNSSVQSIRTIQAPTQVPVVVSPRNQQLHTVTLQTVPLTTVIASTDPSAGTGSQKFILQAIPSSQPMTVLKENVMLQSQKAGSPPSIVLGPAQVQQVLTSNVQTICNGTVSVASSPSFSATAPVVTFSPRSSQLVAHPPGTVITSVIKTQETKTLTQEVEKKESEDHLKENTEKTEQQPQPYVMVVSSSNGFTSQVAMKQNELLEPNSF
How it was run: as §1

[6] = target: T5, EHF (Homo sapiens, UniProt Q9NZC4 1-300); settings: protein: recombinant; tags: N-terminal GST; dsDNA, one strand shown
T5 sequence: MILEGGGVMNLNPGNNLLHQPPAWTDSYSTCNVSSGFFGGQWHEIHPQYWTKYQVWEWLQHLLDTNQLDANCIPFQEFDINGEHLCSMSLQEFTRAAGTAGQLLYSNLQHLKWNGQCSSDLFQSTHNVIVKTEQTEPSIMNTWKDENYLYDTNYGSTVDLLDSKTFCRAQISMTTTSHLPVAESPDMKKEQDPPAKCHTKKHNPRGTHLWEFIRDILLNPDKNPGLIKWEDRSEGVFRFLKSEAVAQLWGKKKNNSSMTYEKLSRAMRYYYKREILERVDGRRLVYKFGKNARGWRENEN
How it was run: as §1

[7] = target: SPI1 (Homo sapiens, UniProt P17947 1-270); settings: protein: recombinant; tags: N-terminal GST; dsDNA, one strand shown
How it was run: as §1

[8] = target: SPIB (Homo sapiens, UniProt Q01892 1-262); settings: protein: recombinant; tags: N-terminal GST; dsDNA, one strand shown
SPIB, sequence (Q01892 whole entry): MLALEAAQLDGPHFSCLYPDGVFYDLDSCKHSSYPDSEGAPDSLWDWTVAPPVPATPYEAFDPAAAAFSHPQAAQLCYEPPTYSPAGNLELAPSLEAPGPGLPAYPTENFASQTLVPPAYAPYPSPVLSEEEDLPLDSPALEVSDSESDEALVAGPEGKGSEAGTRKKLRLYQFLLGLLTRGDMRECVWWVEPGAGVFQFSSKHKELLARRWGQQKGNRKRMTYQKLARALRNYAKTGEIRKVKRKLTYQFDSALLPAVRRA
How it was run: as §1

[9] = target: T6, ELK3 (Homo sapiens, UniProt P41970 1-407); settings: protein: recombinant; tags: N-terminal GST; dsDNA, one strand shown
T6 sequence: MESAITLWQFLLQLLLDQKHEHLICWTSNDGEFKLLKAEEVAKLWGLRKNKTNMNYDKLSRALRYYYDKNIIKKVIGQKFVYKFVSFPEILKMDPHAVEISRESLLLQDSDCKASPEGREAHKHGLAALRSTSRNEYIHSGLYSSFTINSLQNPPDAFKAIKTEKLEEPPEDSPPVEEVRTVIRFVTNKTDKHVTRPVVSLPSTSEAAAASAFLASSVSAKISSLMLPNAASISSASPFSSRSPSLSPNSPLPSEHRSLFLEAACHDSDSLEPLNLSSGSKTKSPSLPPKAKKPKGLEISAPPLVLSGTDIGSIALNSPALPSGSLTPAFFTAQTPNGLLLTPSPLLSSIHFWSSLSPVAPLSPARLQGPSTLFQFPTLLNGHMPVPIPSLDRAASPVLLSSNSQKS
How it was run: as §1

[10] = target: T7, FEV (Homo sapiens, UniProt Q99581 1-238); settings: protein: recombinant; tags: N-terminal GST; dsDNA, one strand shown
T7 sequence: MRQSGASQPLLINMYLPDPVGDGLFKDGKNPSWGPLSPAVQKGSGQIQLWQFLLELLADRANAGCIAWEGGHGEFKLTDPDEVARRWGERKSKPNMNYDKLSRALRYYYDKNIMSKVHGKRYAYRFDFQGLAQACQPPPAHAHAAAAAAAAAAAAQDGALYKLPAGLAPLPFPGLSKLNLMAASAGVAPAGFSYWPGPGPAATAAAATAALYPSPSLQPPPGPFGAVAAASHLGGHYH
How it was run: as §1

[11] = target: ETV5 (Homo sapiens, UniProt P41161 1-510); settings: protein: recombinant; tags: N-terminal GST; dsDNA, one strand shown
ETV5, sequence (P41161 whole entry): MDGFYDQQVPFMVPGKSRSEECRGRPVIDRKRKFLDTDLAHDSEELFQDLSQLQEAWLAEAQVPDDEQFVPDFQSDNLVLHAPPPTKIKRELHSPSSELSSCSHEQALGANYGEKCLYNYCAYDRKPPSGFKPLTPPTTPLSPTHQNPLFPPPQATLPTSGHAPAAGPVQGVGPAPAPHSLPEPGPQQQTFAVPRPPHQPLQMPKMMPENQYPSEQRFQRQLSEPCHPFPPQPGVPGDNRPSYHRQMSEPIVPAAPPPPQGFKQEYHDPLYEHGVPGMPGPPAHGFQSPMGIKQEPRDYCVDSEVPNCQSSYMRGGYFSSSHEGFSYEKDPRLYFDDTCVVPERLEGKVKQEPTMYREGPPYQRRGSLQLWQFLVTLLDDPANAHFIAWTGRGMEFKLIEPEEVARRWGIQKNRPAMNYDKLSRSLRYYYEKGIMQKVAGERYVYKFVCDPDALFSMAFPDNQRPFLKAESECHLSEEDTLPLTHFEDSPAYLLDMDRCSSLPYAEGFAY
How it was run: as §1

[12] = target: HSF1 (Homo sapiens, UniProt Q00613 1-529); settings: protein: recombinant; tags: N-terminal GST; chain copies: 3; dsDNA, one strand shown
HSF1, sequence (Q00613 whole entry): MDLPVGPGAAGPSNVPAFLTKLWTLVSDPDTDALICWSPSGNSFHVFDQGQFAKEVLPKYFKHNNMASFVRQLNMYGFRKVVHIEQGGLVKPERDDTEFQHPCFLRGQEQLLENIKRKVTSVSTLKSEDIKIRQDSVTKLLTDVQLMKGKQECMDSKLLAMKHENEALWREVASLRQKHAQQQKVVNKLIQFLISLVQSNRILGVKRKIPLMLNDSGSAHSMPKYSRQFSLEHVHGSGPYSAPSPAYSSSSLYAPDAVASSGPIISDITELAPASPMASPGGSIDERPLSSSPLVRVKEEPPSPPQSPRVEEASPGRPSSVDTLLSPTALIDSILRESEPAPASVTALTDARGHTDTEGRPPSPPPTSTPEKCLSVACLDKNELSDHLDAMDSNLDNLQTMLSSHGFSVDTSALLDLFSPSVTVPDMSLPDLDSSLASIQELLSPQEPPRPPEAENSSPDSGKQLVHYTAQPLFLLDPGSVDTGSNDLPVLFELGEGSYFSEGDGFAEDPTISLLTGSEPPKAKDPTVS
How it was run: as §1

[13] = target: T8, SPIC (Homo sapiens, UniProt Q8N5J4 1-248); settings: protein: recombinant; tags: N-terminal GST; dsDNA, one strand shown
T8 sequence: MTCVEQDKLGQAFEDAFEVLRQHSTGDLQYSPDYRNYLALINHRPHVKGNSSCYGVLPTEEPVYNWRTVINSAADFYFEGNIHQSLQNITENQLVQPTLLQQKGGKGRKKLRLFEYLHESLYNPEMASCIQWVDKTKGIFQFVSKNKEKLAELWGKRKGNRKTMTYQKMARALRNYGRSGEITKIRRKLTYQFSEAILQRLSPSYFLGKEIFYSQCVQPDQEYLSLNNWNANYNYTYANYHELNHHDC
How it was run: as §1

[14] = target: ELF4 (Homo sapiens, UniProt Q99607 1-663); settings: protein: recombinant; tags: N-terminal GST; dsDNA, one strand shown
ELF4, sequence (Q99607 whole entry): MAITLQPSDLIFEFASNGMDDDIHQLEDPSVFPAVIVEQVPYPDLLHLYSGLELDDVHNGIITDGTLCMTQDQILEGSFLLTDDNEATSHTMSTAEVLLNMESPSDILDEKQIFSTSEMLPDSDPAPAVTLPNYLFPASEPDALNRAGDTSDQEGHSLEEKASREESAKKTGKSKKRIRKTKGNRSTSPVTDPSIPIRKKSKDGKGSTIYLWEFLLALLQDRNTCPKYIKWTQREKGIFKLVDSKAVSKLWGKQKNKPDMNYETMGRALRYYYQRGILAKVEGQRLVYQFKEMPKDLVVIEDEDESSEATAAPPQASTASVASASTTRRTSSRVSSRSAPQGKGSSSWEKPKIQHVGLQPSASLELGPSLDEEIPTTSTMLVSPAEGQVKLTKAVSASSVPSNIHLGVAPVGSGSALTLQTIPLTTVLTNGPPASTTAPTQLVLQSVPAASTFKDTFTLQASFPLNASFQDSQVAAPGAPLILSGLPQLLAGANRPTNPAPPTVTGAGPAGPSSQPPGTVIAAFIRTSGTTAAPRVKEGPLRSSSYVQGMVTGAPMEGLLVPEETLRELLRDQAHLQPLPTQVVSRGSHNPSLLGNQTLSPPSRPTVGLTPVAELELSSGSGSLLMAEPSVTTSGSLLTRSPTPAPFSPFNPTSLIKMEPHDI
How it was run: as §1

[15] = target: T9, ELK4 (Homo sapiens, UniProt P28324-2 1-405); settings: protein: recombinant; tags: N-terminal GST; dsDNA, one strand shown
T9 sequence: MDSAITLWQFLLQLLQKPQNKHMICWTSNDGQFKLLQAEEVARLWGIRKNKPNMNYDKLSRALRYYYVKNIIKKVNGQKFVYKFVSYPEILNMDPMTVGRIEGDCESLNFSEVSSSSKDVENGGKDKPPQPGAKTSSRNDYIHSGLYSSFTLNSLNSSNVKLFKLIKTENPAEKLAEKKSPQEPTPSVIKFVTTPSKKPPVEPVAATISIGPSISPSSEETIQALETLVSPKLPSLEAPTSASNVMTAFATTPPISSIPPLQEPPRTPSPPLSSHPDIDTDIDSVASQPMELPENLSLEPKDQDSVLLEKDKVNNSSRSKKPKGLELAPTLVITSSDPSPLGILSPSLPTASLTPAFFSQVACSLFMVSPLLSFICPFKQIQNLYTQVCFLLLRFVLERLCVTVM
How it was run: as §1

[16] = target: T10, ETV2 (Homo sapiens, UniProt O00321 1-342); settings: protein: recombinant; tags: N-terminal GST; dsDNA, one strand shown
T10 sequence: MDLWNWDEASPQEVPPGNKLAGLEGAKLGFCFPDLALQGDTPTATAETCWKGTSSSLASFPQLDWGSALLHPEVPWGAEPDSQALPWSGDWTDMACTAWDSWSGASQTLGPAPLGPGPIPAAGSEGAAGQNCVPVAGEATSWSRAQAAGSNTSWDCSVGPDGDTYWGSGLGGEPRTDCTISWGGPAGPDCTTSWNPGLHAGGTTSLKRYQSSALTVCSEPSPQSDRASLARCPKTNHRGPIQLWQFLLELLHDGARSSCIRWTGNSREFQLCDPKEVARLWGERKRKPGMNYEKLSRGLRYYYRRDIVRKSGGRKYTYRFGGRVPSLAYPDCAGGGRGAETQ
How it was run: as §1

[17] = target: T11, ELF3 (Homo sapiens, UniProt P78545 1-371); settings: protein: recombinant; tags: N-terminal GST; dsDNA, one strand shown
T11 sequence: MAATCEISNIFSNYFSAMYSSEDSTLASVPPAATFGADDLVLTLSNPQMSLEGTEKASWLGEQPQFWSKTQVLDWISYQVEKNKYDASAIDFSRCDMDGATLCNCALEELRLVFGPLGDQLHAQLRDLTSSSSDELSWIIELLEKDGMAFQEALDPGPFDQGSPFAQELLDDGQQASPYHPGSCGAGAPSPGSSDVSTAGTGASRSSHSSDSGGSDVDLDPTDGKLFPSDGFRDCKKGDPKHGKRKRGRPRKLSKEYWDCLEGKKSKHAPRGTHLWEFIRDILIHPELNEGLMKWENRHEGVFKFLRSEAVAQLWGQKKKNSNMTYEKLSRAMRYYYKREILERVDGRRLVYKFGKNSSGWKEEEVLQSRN
How it was run: as §1

[18] = target: CRX (Homo sapiens, UniProt O43186 1-299); settings: protein: recombinant; tags: N-terminal GST; dsDNA, one strand shown
CRX, sequence (O43186 whole entry): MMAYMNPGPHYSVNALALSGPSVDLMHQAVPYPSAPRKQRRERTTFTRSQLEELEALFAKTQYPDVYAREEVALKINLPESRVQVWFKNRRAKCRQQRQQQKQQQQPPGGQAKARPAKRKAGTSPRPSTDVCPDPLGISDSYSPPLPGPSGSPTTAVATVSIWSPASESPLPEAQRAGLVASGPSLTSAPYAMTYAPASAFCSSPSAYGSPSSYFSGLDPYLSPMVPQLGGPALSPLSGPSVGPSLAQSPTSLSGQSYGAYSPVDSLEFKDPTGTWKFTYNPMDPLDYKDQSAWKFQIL
How it was run: as §1

[19] = target: ETV1 (Homo sapiens, UniProt P50549 1-477); settings: protein: recombinant; tags: N-terminal GST; dsDNA, one strand shown
ETV1, sequence (P50549 whole entry): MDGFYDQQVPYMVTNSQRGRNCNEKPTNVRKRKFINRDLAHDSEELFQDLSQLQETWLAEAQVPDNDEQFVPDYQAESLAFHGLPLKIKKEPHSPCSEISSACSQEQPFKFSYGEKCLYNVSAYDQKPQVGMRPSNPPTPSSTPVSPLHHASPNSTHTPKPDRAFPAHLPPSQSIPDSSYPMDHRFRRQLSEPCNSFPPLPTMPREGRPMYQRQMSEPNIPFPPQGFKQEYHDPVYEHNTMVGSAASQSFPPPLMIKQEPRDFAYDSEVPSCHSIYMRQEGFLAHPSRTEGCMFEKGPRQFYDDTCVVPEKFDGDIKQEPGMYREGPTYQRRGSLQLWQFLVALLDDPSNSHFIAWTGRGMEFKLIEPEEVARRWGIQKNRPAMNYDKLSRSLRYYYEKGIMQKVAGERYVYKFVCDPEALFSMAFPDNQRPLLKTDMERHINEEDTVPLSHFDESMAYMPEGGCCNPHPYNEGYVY
How it was run: as §1

For CGCTTC, the binding signal [1] was 1.94 fold enrichment (6-mer frequency, TF over GST control), the binding signal [2] was 2.2 fold enrichment (6-mer frequency, TF over GST control) and the binding signal [3] was 1.99 fold enrichment (6-mer frequency, TF over GST control). For the same sequence, the binding signal [4] was 2.07 fold enrichment (6-mer frequency, TF over GST control), the binding signal [5] was 2.04 fold enrichment (6-mer frequency, TF over GST control) and the binding signal [6] was 2.16 fold enrichment (6-mer frequency, TF over GST control). The binding signal [7] was 2 fold enrichment (6-mer frequency, TF over GST control), the binding signal [8] was 2.05 fold enrichment (6-mer frequency, TF over GST control) and the binding signal [9] was 2.29 fold enrichment (6-mer frequency, TF over GST control). For the same sequence, the binding signal [10] was 2.28 fold enrichment (6-mer frequency, TF over GST control), the binding signal [11] was 2.34 fold enrichment (6-mer frequency, TF over GST control) and the binding signal [12] was 1.26 fold enrichment (6-mer frequency, TF over GST control). The binding signal [13] was 1.77 fold enrichment (6-mer frequency, TF over GST control), the binding signal [14] was 2.02 fold enrichment (6-mer frequency, TF over GST control) and the binding signal [15] was 1.77 fold enrichment (6-mer frequency, TF over GST control). The binding signal [16] was 1.68 fold enrichment (6-mer frequency, TF over GST control), the binding signal [17] was 1.93 fold enrichment (6-mer frequency, TF over GST control) and the binding signal [18] was 1.05 fold enrichment (6-mer frequency, TF over GST control). For the same sequence, the binding signal [19] was 2.03 fold enrichment (6-mer frequency, TF over GST control).
